In PubChem BioAssay (NCI):
Compounds without any hit were thinned out: in the full panel of roughly 83,000, 20% have a hit.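 Each cell line was grown in a 96-well plate and treated with one concentration of compound for 48 hours. Values below 10 were considered active.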 Activity calls are given as the source filed them.

How the values were obtained:
Experiment in all cases: NCI-60 one-dose screen, 48 h (100 = growth as untreated, 0 = no growth, -100 = all killed)
Conditions in all cases: 10 µM
[1] = test system: T-47D breast
[2] = test system: BT-549 breast
[3] = test system: MDA-MB-435 melanoma
[4] = test system: SW-620 colon
[5] = test system: MCF7 breast
[6] = test system: HCT-116 colon
[7] = test system: HCC-2998 colon
[8] = test system: KM12 colon
[9] = test system: MDA-MB-468 breast

Measured: growth

Cc1ccc([N+](=O)[O-])c(C(=O)Nc2ccc(-c3ccc4c(c3)NC(=O)/C4=C\c3ccc[nH]3)cc2)c1
inactive: [2] 97.5% | [3] 32% | [6] 55.9% | [7] 47.6%
active: [1] -15.7% | [4] -51.2% | [5] -47.7% | [8] -10.9%

CN(C)CCNC(=O)OCCCCOc1cc(O)c2c(=O)cc(-c3ccccc3)oc2c1
active: [1] -65.8% | [2] -59.9% | [3] -51% | [4] -31.7% | [5] -89.8% | [6] -68.9% | [7] -50.8% | [8] -49.8%

CC(=O)Nc1nc(-c2ccc(N3CCN(C)CC3)c(NS(=O)(=O)c3ccc(C(F)(F)F)cc3)c2)cs1
inactive: [1] 25.4% | [7] 15.4%
active: [2] -29.4% | [3] 6.38% | [4] -41.6% | [5] 6.99% | [6] -75.8% | [8] 2.44%

CCCn1c(=O)c2[nH]c(-c3ccc(OCc4nc5ccc(C(F)(F)F)cc5[nH]4)cc3)nc2n(CCC)c1=O
inactive: [1] 33.2% | [2] 41.7% | [3] 63% | [4] 70% | [5] 28.3% | [6] 25.2% | [7] 76.7% | [8] 55.5%

Cc1ccc(-c2cc(C(=O)N=Nc3c(O)[nH]c4ccc(Br)cc34)c3ccccc3n2)cc1
inactive: [1] 75.2% | [2] 86.3% | [3] 45.1% | [4] 34.1% | [5] 28.5% | [6] 27.4% | [7] 45.5% | [8] 49.1%

C=C1CCC2C3(C)COC(c4ccccc4F)OC3CCC2(C)C1C/C=C1/C(=O)OCC1O (centres undefined)
active: [1] -50.4% | [2] -82.1% | [3] 4.59% | [4] -68.5% | [5] -26.5% | [6] -67.8% | [7] -73.5% | [8] -82.3%

O=C(CSc1nnc(-c2c[nH]c3ccccc23)n1-c1ccccc1)c1ccc(Br)cc1
inactive: [1] 22% | [2] 65.2% | [3] 40.9% | [4] 79.8% | [5] 53.4% | [6] 54.3% | [7] 31.7% | [8] 34.6%

O=C(CNc1nc(-c2ccccc2)cs1)Nc1ccc([N+](=O)[O-])cc1Cl
active: [2] 8.83% | [5] 9.27% | [7] 7.28%
inactive: [1] 12.5% | [3] 44% | [4] 23.2% | [6] 21.4% | [8] 29.1%

COc1ccc(CN2[C@H](C(=O)NCc3ccc(C(=O)NO)cc3)Cc3c([nH]c4ccccc34)[C@H]2C2CC2)cc1
inactive: [1] 40.4% | [2] 58.6% | [3] 18.1% | [4] 30.9% | [5] 36.8% | [6] 23% | [7] 33% | [8] 44.7%
active: [9] 3.8%

CC1(C)CC[C@]2(C(=O)O)CC[C@]3(C)C(=CC[C@@H]4[C@@]5(C)C/C(=C/c6ccncc6)[C@H](O)C(C)(C)[C@@H]5CC[C@]43C)[C@@H]2C1
inactive: [1] 43.6% | [2] 50.8% | [3] 54.8% | [4] 34.6% | [5] 24.4% | [6] 26% | [7] 49.1% | [8] 21.1%
active: [9] 5.27%

O=c1[nH]c2ccccc2cc1CSc1ccc(Nc2nccc(-c3ccc(C(F)(F)F)cc3)n2)cc1
active: [6] 6.96%
inactive: [1] 18.8% | [2] 31.7% | [3] 63.3% | [4] 31% | [5] 25.3% | [7] 48.1% | [8] 46.8%

O=C(N/N=C/c1ccc(-c2cccc([N+](=O)[O-])c2)o1)c1[nH]c2ccc(Br)cc2c1-c1ccccc1
inactive: [1] 75.9% | [2] 30.5% | [3] 16.6% | [4] 15.5% | [7] 15%
active: [5] 1.16% | [6] -53.2% | [8] 7.57%

COc1ccc([C@H]2C(C(=O)c3ccc(Cl)cc3)C3(N[C@@H]2c2ccccc2)C(=O)Nc2ccc(Br)cc23)cc1 (some centres undefined)
inactive: [1] 21.2% | [2] 21.9%
active: [3] -36.6% | [4] 7.87% | [5] -7.25% | [6] 1.73% | [7] -41% | [8] -5.82%

COc1ccc(C(=O)Nc2sc3c(c2C#N)CCC(=O)C3)cc1C(F)(F)F
inactive: [8] 10.4%
active: [1] -51.2% | [2] -58.3% | [3] -21.7% | [4] -30.7% | [5] -10.1% | [6] 0.735% | [7] 6.84%

CN1CCN(c2ccc(Nc3nc(NCCCNC(=O)C4CCCCC4)c4sccc4n3)cc2)CC1
inactive: [1] 36.6% | [2] 69.1% | [3] 34% | [4] 40% | [5] 23.1% | [6] 30.8% | [7] 59.5% | [8] 63.7%

O=c1[nH]c2ccccc2cc1CSc1ccc(Nc2nccc(-c3ccc4c(c3)OCO4)n2)cc1
inactive: [1] 75.5% | [2] 65.5% | [3] 93.6% | [4] 80.6% | [5] 56% | [6] 84.1% | [7] 95.5% | [8] 74.2%

Cc1ccc2nc(COc3ccc(C(=O)NNC(=S)NC(=O)c4ccccc4)cc3)[nH]c2c1
inactive: [1] 60.5% | [2] 81.8% | [3] 64.3% | [4] 39.5% | [5] 30.6% | [6] 38.5% | [7] 66.1% | [8] 49.4%

COc1cc(NC(=O)CSc2nnc(-c3ccc4nc(-c5ccc(Cl)cc5)[nH]c4c3)o2)cc(OC)c1OC
inactive: [1] 13.2% | [2] 63.1% | [3] 67.8% | [4] 80.1% | [5] 29.1% | [6] 37.1% | [7] 110% | [8] 70%

COc1cc2c(c(OC)c1OC)C(=O)CC(c1cccc(NC(=O)c3cccc(N)c3)c1)O2 (centres undefined)
inactive: [1] 35.5% | [2] 63.8% | [3] 77.4% | [4] 94.1% | [5] 57.8% | [6] 65.4% | [7] 114% | [8] 72.2%

C=CCn1c(SCC(=O)Nc2ccc(C(=O)/C=C/c3ccccc3)cc2)nnc1-c1c[nH]c2ccccc12
active: [3] -13.5% | [4] -28.2% | [5] -67.7% | [6] -52.4% | [7] -69.4% | [8] 6.81%
inactive: [1] 20.8% | [2] 45.6%

Cc1ccc(C(C)C)cc1NC(=O)c1ccccc1N(C)C
inactive: [1] 57.1% | [2] 102% | [3] 95% | [4] 106% | [5] 82.8% | [6] 68.3% | [7] 96.7% | [8] 86.7%

COc1cc(/C=C/C(=O)c2ccc(C(F)(F)F)cc2)ccc1Oc1nc(Nc2ccc(F)cc2)nc(N(C)C)n1
inactive: [1] 44.6% | [2] 90.9% | [3] 80.1% | [4] 50.2% | [5] 30.8% | [7] 97.9% | [8] 87.8% | [9] 66.4%
active: [6] 7.06%

Cc1ccc(C(=O)N/C(=C2/OCCN2C)[P+](c2ccccc2)(c2ccccc2)c2ccccc2)cc1
inactive: [1] 55.3% | [2] 86.8% | [3] 54.4% | [4] 84.1% | [5] 56.4% | [6] 57.9% | [7] 75.1% | [8] 55.4%

COc1ccc2[nH]c(O)c(N=NC(=O)COc3ccc(NC(=O)Nc4ccc(Cl)cc4)cc3)c2c1
active: [3] -52% | [4] 4.49% | [5] 1.75% | [6] -33.8% | [7] -14.3% | [8] 4.25%
inactive: [1] 83.8% | [2] 76%

O=C(O)CCCCCCCCCCN1C(=O)/C(=C/c2cnc(-c3ccccc3)s2)SC1=S
inactive: [1] 74.2% | [2] 106% | [3] 87% | [4] 44.1% | [5] 28.8% | [6] 31.8% | [7] 124% | [8] 24.6%

CC1=C(C(=O)OC(C)C)C(c2ccc(O)cc2)NC(=S)N1 (centres undefined)
inactive: [1] 102% | [2] 82.7% | [3] 110% | [4] 120% | [5] 97.7% | [6] 98.1% | [7] 107% | [8] 106%

COc1ccc(N2N=C(c3ccc4c(c3)OCCO4)CC2c2cccc(NC(=O)CCCNS(=O)(=O)c3ccc(F)cc3)c2)cc1 (centres undefined)
active: [8] -92.8%
inactive: [1] 63.3% | [2] 78.3% | [3] 69.7% | [4] 95.2% | [5] 60.7% | [6] 73.3% | [7] 77.1%

O=C(NO)c1ccc(CNc2nc(-c3ccccc3)c3ccccc3n2)cc1
inactive: [2] 18.1% | [8] 11.6%
active: [1] -13.1% | [3] 4.16% | [4] -58.2% | [5] 7.92% | [6] 4% | [7] -63.9% | [9] -0.98%

COc1cc(/C=C/C(=O)c2ccc(NC(=O)CN3C(=O)NC(C)(c4ccccc4)C3=O)cc2)cc(OC)c1OC (centres undefined)
active: [3] 7.31% | [4] 8.07% | [5] 2.86% | [6] -69.7% | [8] -6.47%
inactive: [1] 33.9% | [2] 10.9% | [7] 10%

Cc1ccc(/C(CSc2nnc(-c3c[nH]c4ccccc34)n2-c2ccccc2)=N/O)cc1
inactive: [8] 50.2%
active: [1] -47.3% | [2] -75.5% | [3] -100% | [4] -80.4% | [5] -55% | [6] 2.62% | [7] -41.9%
